In the supplement of paper PMC8975748:
Structures can show the parent of a compound that is named as a salt. ± gives the standard deviation of the averaged measurements.

Assays:
[1] = tested on: Saccharomyces cerevisiae BY4741 SeMeCo community; experiment: mean cell size (pixel area) (pixels); higher = larger cells; conditions: 10 µM; 24 h; SM minimal medium
Summary of the method: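 A Saccharomyces cerevisiae BY4741 community carrying four plasmids, each with a fluorescent marker and each complementing one auxotrophy, was exposed for 24 h to drug at a final 10 µM in SM medium in acoustically predosed 384-well plates. The overnight preculture (OD600 = 1.0) was diluted to OD600 = 0.3 before 70 µl was added per well. Cells were then fixed with paraformaldehyde, imaged by automated confocal microscopy and analysed in Harmony to derive mean cell pixel area per well, averaged over 3 replicates. Same SeMeCo high-content imaging drug screen: Selleck FDA-approved drugs at 10 µM, 24 h in SM medium, 384-well plates, 3 replicates.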

[2] = tested on: Saccharomyces cerevisiae BY4741 SeMeCo community; experiment: z-score of prototroph abundance vs DMSO median; higher = larger share of this subpopulation than in DMSO controls; conditions: 10 µM; 24 h; SM minimal medium; subpopulation (auxotrophy): Prototroph
Summary of the method: (§1)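 Scoring was based on each subpopulation's abundance, expressed as a z-score against the vehicle-well median. A Saccharomyces cerevisiae BY4741 community with four plasmids, each restoring one auxotrophy and encoding a distinct fluorescent protein, was pre-grown overnight to OD600 1.0, diluted to 0.3, and added at 70 µl to 384-well plates acoustically predosed with library drugs (10 µM final). It then grew 24 h in minimal SM medium before paraformaldehyde fixation and automated confocal microscopy, with single-auxotroph fluorescent strains setting thresholds and autofluorescence correction.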

[3] = tested on: Saccharomyces cerevisiae BY4741 SeMeCo community; experiment: z-score of subpopulation abundance vs DMSO median, subpopulation auxotrophic for M; higher = larger share of this subpopulation than in DMSO controls; conditions: 10 µM; 24 h; SM minimal medium; subpopulation (auxotrophy): M
Summary of the method: as §1

[4] = tested on: Saccharomyces cerevisiae BY4741 SeMeCo community; experiment: z-score of subpopulation abundance vs DMSO median, subpopulation auxotrophic for L; higher = larger share of this subpopulation than in DMSO controls; conditions: 10 µM; 24 h; SM minimal medium; subpopulation (auxotrophy): L
Summary of the method: as §1

[5] = tested on: Saccharomyces cerevisiae BY4741 SeMeCo community; experiment: z-score of subpopulation abundance vs DMSO median, subpopulation auxotrophic for U; higher = larger share of this subpopulation than in DMSO controls; conditions: 10 µM; 24 h; SM minimal medium; subpopulation (auxotrophy): U
Summary of the method: as §1

[6] = tested on: Saccharomyces cerevisiae BY4741 SeMeCo community; experiment: z-score of subpopulation abundance vs DMSO median, subpopulation auxotrophic for H; higher = larger share of this subpopulation than in DMSO controls; conditions: 10 µM; 24 h; SM minimal medium; subpopulation (auxotrophy): H
Summary of the method: as §1

[7] = tested on: Saccharomyces cerevisiae BY4741 SeMeCo community; experiment: z-score of subpopulation abundance vs DMSO median, subpopulation auxotrophic for LU; higher = larger share of this subpopulation than in DMSO controls; conditions: 10 µM; 24 h; SM minimal medium; subpopulation (auxotrophy): LU
Summary of the method: as §1

[8] = tested on: Saccharomyces cerevisiae BY4741 SeMeCo community; experiment: z-score of subpopulation abundance vs DMSO median, subpopulation auxotrophic for LM; higher = larger share of this subpopulation than in DMSO controls; conditions: 10 µM; 24 h; SM minimal medium; subpopulation (auxotrophy): LM
Summary of the method: as §1

[9] = tested on: Saccharomyces cerevisiae BY4741 SeMeCo community; experiment: z-score of subpopulation abundance vs DMSO median, subpopulation auxotrophic for HM; higher = larger share of this subpopulation than in DMSO controls; conditions: 10 µM; 24 h; SM minimal medium; subpopulation (auxotrophy): HM
Summary of the method: as §1

[10] = tested on: Saccharomyces cerevisiae BY4741 SeMeCo community; experiment: z-score of subpopulation abundance vs DMSO median, subpopulation auxotrophic for HU; higher = larger share of this subpopulation than in DMSO controls; conditions: 10 µM; 24 h; SM minimal medium; subpopulation (auxotrophy): HU
Summary of the method: as §1

[11] = tested on: Saccharomyces cerevisiae BY4741 SeMeCo community; experiment: z-score of subpopulation abundance vs DMSO median, subpopulation auxotrophic for UM; higher = larger share of this subpopulation than in DMSO controls; conditions: 10 µM; 24 h; SM minimal medium; subpopulation (auxotrophy): UM
Summary of the method: as §1

[12] = tested on: Saccharomyces cerevisiae BY4741 SeMeCo community; experiment: z-score of subpopulation abundance vs DMSO median, subpopulation auxotrophic for HL; higher = larger share of this subpopulation than in DMSO controls; conditions: 10 µM; 24 h; SM minimal medium; subpopulation (auxotrophy): HL
Summary of the method: as §1

[13] = tested on: Saccharomyces cerevisiae BY4741 SeMeCo community; experiment: z-score of subpopulation abundance vs DMSO median, subpopulation auxotrophic for HLU; higher = larger share of this subpopulation than in DMSO controls; conditions: 10 µM; 24 h; SM minimal medium; subpopulation (auxotrophy): HLU
Summary of the method: as §1

[14] = tested on: Saccharomyces cerevisiae BY4741 SeMeCo community; experiment: z-score of subpopulation abundance vs DMSO median, subpopulation auxotrophic for HLM; higher = larger share of this subpopulation than in DMSO controls; conditions: 10 µM; 24 h; SM minimal medium; subpopulation (auxotrophy): HLM
Summary of the method: as §1

[15] = tested on: Saccharomyces cerevisiae BY4741 SeMeCo community; experiment: z-score of subpopulation abundance vs DMSO median, subpopulation auxotrophic for HUM; higher = larger share of this subpopulation than in DMSO controls; conditions: 10 µM; 24 h; SM minimal medium; subpopulation (auxotrophy): HUM
Summary of the method: as §1

[16] = tested on: Saccharomyces cerevisiae BY4741 SeMeCo community; experiment: z-score of subpopulation abundance vs DMSO median, subpopulation auxotrophic for LUM; higher = larger share of this subpopulation than in DMSO controls; conditions: 10 µM; 24 h; SM minimal medium; subpopulation (auxotrophy): LUM
Summary of the method: as §1

[17] = tested on: Saccharomyces cerevisiae BY4741 SeMeCo community; experiment: z-score of subpopulation abundance vs DMSO median, subpopulation auxotrophic for HLUM; higher = larger share of this subpopulation than in DMSO controls; conditions: 10 µM; 24 h; SM minimal medium; subpopulation (auxotrophy): HLUM
Summary of the method: as §1

SMILES	mean cell size [1]	z-score of prototroph abundance [2]	z-score of subpopulation abundance [3]	z-score of subpopulation abundance [4]	z-score of subpopulation abundance [5]	z-score of subpopulation abundance [6]	z-score of subpopulation abundance [7]	z-score of subpopulation abundance [8]	z-score of subpopulation abundance [9]	z-score of subpopulation abundance [10]	z-score of subpopulation abundance [11]	z-score of subpopulation abundance [12]	z-score of subpopulation abundance [13]	z-score of subpopulation abundance [14]	z-score of subpopulation abundance [15]	z-score of subpopulation abundance [16]	z-score of subpopulation abundance [17]
O=C(O)C[C@H](O)C[C@H](O)/C=C/c1c(C2CC2)nc2ccccc2c1-c1ccc(F)cc1 [Pitavastatin Calcium]	12 ± 0.2	-2.8	1	0.86	0.68	1.86	1.45	-0.2	4.05	2.66	1.84	1.83	1.38	2.39	3.37	1.38	–
Oc1ccc(C2CNCCc3c2cc(O)c(O)c3Cl)cc1 (stereo not drawn) [Fenoldopam mesylate]	12.9 ± 0.26	0.87	1.31	-1.59	-1.92	–	-1.75	2.31	1.58	-0.06	-1.9	0.16	-0.29	0.63	-0.92	-1.22	–
CO[C@@]1(NC(=O)CSC[C@@H](N)C(=O)O)C(=O)N2C(C(=O)O)=C(CSc3nnnn3C)CS[C@@H]21 [Cefminox Sodium]	12.6 ± 0.55	-0.58	-0.58	1.5	0.77	1.45	0.8	-0.15	-0.24	–	0	–	0.47	3.56	-0.35	-0.31	-0.45
CN(C)CC(c1ccc(O)cc1)C1(O)CCCCC1 (stereo not drawn) [Desvenlafaxine]	12.4 ± 0.27	0.76	-0.95	-0.35	0.57	-0.84	-0.16	-0.57	-1.06	-0.26	-0.37	-0.75	-1.12	-0.85	-0.85	-0.64	–
Nc1ccc(S(=O)(=O)Nc2ncccn2)cc1 [Sulfadiazine]	12.34 ± 0.084	0.05	-0.51	0.86	-0.28	-0.65	0.22	-0.04	-0.44	-0.2	-0.04	-0.65	0.31	0	-0.05	0.42	–
Cc1c(S(=O)(=O)O)oc2c1C(=O)C(=O)c1c-2ccc2c1CCCC2(C)C [Tanshinone IIA sulfonate (sodium)]	11.85 ± 0.095	-0.48	1.72	0.5	-1.39	1.42	-0.91	-0.11	-0.31	-2.62	1.77	4.28	-0.84	3.71	0.71	1.3	–
Cc1nnc(NS(=O)(=O)c2ccc(N)cc2)s1 [Sulfamethizole]	12.3 ± 0.23	0.97	-0.46	0.65	–	-1.02	-0.31	-0.01	-1.19	-0.26	-0.65	-0.84	-1.06	-0.87	-0.98	–	-0.49
CCCCN1CCCCC1C(=O)Nc1c(C)cccc1C (stereo not drawn) [Bupivacaine HCl]	12.48 ± 0.1	0.23	0.05	-0.57	0.36	0.67	-0.05	-0.93	0.01	–	–	-0.36	-0.41	0.32	-0.41	–	-0.67
CCCN1C[C@H](C)[C@@H](O)[C@](C)(O)[C@@H](CC)OC(=O)[C@H](C)[C@@H](O[C@H]2C[C@@](C)(OC)[C@@H](O)[C@H](C)O2)[C@H](C)[C@@H](O[C@@H]2O[C@H](C)C[C@H](N(C)C)[C@H]2O)[C@](C)(O)C[C@H]1C [Gamithromycin]	12.3 ± 0.13	–	-0.59	0.42	-0.04	–	-0.16	0.13	0.24	-0.26	-0.02	0.97	0.75	-0.18	0.28	-0.04	–
O=C(Cn1cnnn1)N[C@@H]1C(=O)N2C(C(=O)O)=C(CSc3nncs3)CS[C@H]12 [Ceftezole sodium]	12.31 ± 0.087	-0.69	0.01	-0.77	1.07	-0.94	0.2	0.18	-0.19	0.45	0.35	0	0.11	0.32	-0.02	0.36	–
CNC1CCCN(c2c(F)cc3c(=O)c(C(=O)O)cn(C4CC4)c3c2OC)C1 (stereo not drawn) [Balofloxacin]	12.32 ± 0.029	–	0.44	-0.33	–	-0.4	-0.04	-0.13	-0.09	–	0.59	-0.7	-0.57	-0.9	0.67	0.17	-0.35
CCCC(=O)OCOC(=O)C1=C(C)NC(C)=C(C(=O)OC)C1c1cccc(Cl)c1Cl (stereo not drawn) [Clevidipine Butyrate]	12.4 ± 0.13	1.07	4.72	2.14	-3.89	1.96	-5.98	3.42	2.78	–	-5.87	2.31	-3.55	3.24	-4.83	-4.1	0.59
OCCOCCN1CCN(C2=Nc3ccccc3Sc3ccccc32)CC1 [Quetiapine Fumarate]	12.42 ± 0.12	-0.49	0.24	0.37	-0.17	-0.24	-0.19	0.32	0.13	-0.61	–	-0.06	0.76	0.55	0.19	0.86	–
